Laboratory results as given in PubChem BioAssay (NCATS).
Results filed as inconclusive are left out. Values without a mark were called inactive. Active and inactive are the calls of the source. Calls come from the whole dose curve; as a rule, active = well fitted curve in the direction sought with a large enough effect; inconclusive = small, poorly fitted or top-dose-only effect, or another doubt; inactive = no such curve, though single readings can be large; an effect the other way counts as inactive or inconclusive.

Target: Aldehyde dehydrogenase, mitochondrial (Homo sapiens) (UniProt P05091)
Assay: qHTS for Inhibitors of the Aldehyde Dehydrogenase Family (ALDH2) Primary screen (AID 2061308);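 note: plate controls were vehicle for no effect and reference inhibitor for full effect; nearly all actives have a fitted effect of over 55% in size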
Settings: ALDH2 enzyme inhibition qHTS, 1536-well; series mostly up to 56 µM; activity change, negative = inhibition: at the top concentration

SMILES | activity change, negative = inhibition | Potency
O=C(O)c1ccc(-c2nn3c(=O)cc(N4CCNCC4)nc3s2)cc1 | -9% | –
Oc1ccc(CNc2nccc3ccccc23)c2cccnc12 | -9.23% | –
CCn1cnc2c(NCCc3cccnc3)nc(C#N)nc21 | 5.03% | –
O=C1CCCC2CC(Nc3nc4ccccc4o3)CC(c3ccccc3)C12 (stereo not given) | -3.81% | –
C=C1C(=O)OC2/C=C(\COC(C)=O)CC/C=C(\C=O)CC(OC(=O)CC(C)C)C12 (stereo not given) | 6.51% [at 28 µM] | –
COC(=O)c1ccc2c(c1)S(=O)(=O)NC2=O | 10.7% | –
Fc1ccc(Nc2nc(-c3ccncc3F)nc3ccccc23)cc1F | 8.14% | –
O=C(OCC#CCSc1nnc(-c2cc3ccccc3cc2O)o1)c1ccc(F)cc1 | 3.37% | –
Cc1ccc(NS(=O)(=O)c2ccc3[nH]c(=O)[nH]c3c2)cc1C | 4.07% | –
CNc1oc(-c2ccc(Cl)c(Cl)c2)nc1C#N | 7.28% | –
Cn1c2ccsc2c2cnn(Cc3ccc(F)cc3)c(=O)c21 | 5.24% | –
O=C(Nc1ccc(Cl)c(S(=O)(=O)N2CCOCC2)c1)c1ccc(S(=O)(=O)N2CCCCC2)cc1 | 8.31% | –
O=C1c2ccccc2C(=O)N1c1ccc2ncccc2c1 | 6.05% | –
C=CC(C)(C)c1[nH]c2ccccc2c1C[C@@H]1NC(=O)[C@H](C)NC1=O | -24.1% | –
O=C(NCc1nnc(-c2cc3ccccc3[nH]2)s1)c1ccccc1 | 12.5% | –
O=C(CCc1ccccc1Br)NCCc1nc2ccccc2[nH]1 | 12.3% | –
CCNc1ncnc2ccc(-c3ccc4c(c3)OCO4)cc12 | 12.7% | –
CC(=O)N1CCN(S(=O)(=O)c2ccc3c(c2)CC(=O)N3)CC1 | -8.42% [at 114 µM] | –
O=C(Nc1ccc(-c2nc3ccccc3[nH]2)cc1)c1ccc2ncccc2c1 | 5.73% | –
CC1OC(OC2C(O)COC(O[C@@H]3[C@@H](O)[C@@H](O)[C@H](OC4C(OC(=O)[C@]56CCC(C)(C)CC5C5=CCC7[C@@]8(C)C[C@H](O)[C@H](OC9OC(CO)C(O)C(O)C9O)[C@@](C)(CO)C8[C@H](O)C[C@@]7(C)[C@]5(C)CC6)OCC(O)C4O)O[C@H]3C)C2O)C(O)C(O)C1O (stereo not given in full) | 13.1% [at 11.2 µM] | –

SMILES | activity change, negative = inhibition | Potency
Cc1ccc(NS(=O)(=O)c2ccc3c(c2)CCC(C)(C)O3)cc1C | 0.742% | –
CN(C)c1cccc(-c2cc(N3CCC(C(N)=O)CC3)ncn2)c1 | -1.56% | –
O=C(Cn1cc(CNC(=O)C2CCCCC2)nn1)Nc1cc(C(F)(F)F)ccc1Cl | 6.75% | –
COC(=O)C1=CO[C@@H](O[C@@H]2O[C@H](CO)[C@@H](O)[C@H](O)[C@H]2O)[C@H]2[C@@H]1[C@H](O)[C@H](O)[C@]2(C)O | -3.76% [at 28 µM] | –
N=c1c2c(ccn1CCCc1ccccc1)Oc1ccc3ccccc3c1C2c1ccccc1 (stereo not given) | 14.7% | –
CC(C)(C)OC(=O)NCc1nnc(C(C(=O)OCc2ccccc2)c2ccccc2)s1 (stereo not given) | -0.0554% | –
Cc1cccc(C2N=C(Nc3nc4ccccc4o3)NC3=C2C(=O)CCC3)c1 (stereo not given) | -0.88% | –
COc1ccc(C2=Nn3c(nnc3-c3ccccc3C(F)(F)F)SC2)cc1OCC1CC1 | 0.466% | –
O=c1c2ccccc2nc2sc(Nc3ccc(F)cc3)nn12 | 1.48% | –
Cc1nc(CNc2ncnc3ccc(-c4ccc(CO)o4)cc23)cs1 | -14.5% | –
O=C1CCCC2=C1C(c1[nH]ncc1Cl)NC(=NCc1ccccc1)N2 (stereo not given) | 6.66% | –
Oc1ccc(-c2nn[nH]n2)c2cccnc12 | -17.5% | –
NC(=O)c1c(NC(=O)c2ccncn2)sc2c1CCCC2 | – | inactive
Cc1cc(C(C#N)c2ccc(Cl)cc2)c(Cl)cc1NC(=O)c1cc(I)cc(I)c1O (stereo not given) | -15% | –
O=C(CN1C(=O)N/C(=C\c2cccn2-c2cccc(C(=O)O)c2)C1=O)Nc1cccc(Cl)c1 | -23.6% | –
CC(=O)Nc1cccc(S(=O)(=O)N2CCN(S(=O)(=O)c3ccc4c(c3)OCCO4)CC2)c1 | -6.91% | –
O=C(Nc1ccccc1)C1CCN(c2ncc(-c3ccc4c(c3)OCCCO4)s2)CC1 | 6% [at 171 µM] | –
Cc1ccc(S(=O)(=O)Nc2ccccc2N2CCCCC2)s1 | 0.927% | –
C[C@H](Oc1cc(-n2cnc3ccc(CN4CCN(C)CC4)cc32)sc1C(N)=O)c1ccccc1C(F)(F)F | 1.77% | –
Cc1cc(S(=O)(=O)Nc2cnccc2C(=O)Nc2nc(-c3ccccc3)cs2)c(C)o1 | -0.937% | –

Target: Retinaldehyde dehydrogenase 3 (Homo sapiens) (UniProt P47895)
Assay: qHTS for Inhibitors of the Aldehyde Dehydrogenase Family (ALDH1A3) Primary screen (AID 2061315);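 note: plate controls were DMSO vehicle for no effect and reference inhibitor for full effect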
Settings: ALDH inhibition qHTS; series mostly up to 56 µM; activity change, negative = inhibition: at the top concentration

SMILES | activity change, negative = inhibition | Potency
O=C(O)c1ccc(-c2nn3c(=O)cc(N4CCNCC4)nc3s2)cc1 | 3.15% | –
Oc1ccc(CNc2nccc3ccccc23)c2cccnc12 | -16% | –
CCn1cnc2c(NCCc3cccnc3)nc(C#N)nc21 | -5.31% | –
O=C1CCCC2CC(Nc3nc4ccccc4o3)CC(c3ccccc3)C12 (stereo not given) | 4.45% | –
C=C1C(=O)OC2/C=C(\COC(C)=O)CC/C=C(\C=O)CC(OC(=O)CC(C)C)C12 (stereo not given) | 3.99% [at 28 µM] | –
COC(=O)c1ccc2c(c1)S(=O)(=O)NC2=O | 4.05% | –
Fc1ccc(Nc2nc(-c3ccncc3F)nc3ccccc23)cc1F | 9.21% | –
O=C(OCC#CCSc1nnc(-c2cc3ccccc3cc2O)o1)c1ccc(F)cc1 | 16.4% | –
Cc1ccc(NS(=O)(=O)c2ccc3[nH]c(=O)[nH]c3c2)cc1C | 4.77% | –
CNc1oc(-c2ccc(Cl)c(Cl)c2)nc1C#N | 0.272% | –
Cn1c2ccsc2c2cnn(Cc3ccc(F)cc3)c(=O)c21 | -0.978% | –
O=C(Nc1ccc(Cl)c(S(=O)(=O)N2CCOCC2)c1)c1ccc(S(=O)(=O)N2CCCCC2)cc1 | -1.61% | –
O=C1c2ccccc2C(=O)N1c1ccc2ncccc2c1 | -16.4% | –
C=CC(C)(C)c1[nH]c2ccccc2c1C[C@@H]1NC(=O)[C@H](C)NC1=O | 4.62% | –
O=C(NCc1nnc(-c2cc3ccccc3[nH]2)s1)c1ccccc1 | -5.05% | –
O=C(CCc1ccccc1Br)NCCc1nc2ccccc2[nH]1 | 7.7% | –
CCNc1ncnc2ccc(-c3ccc4c(c3)OCO4)cc12 | -2.9% | –
CC(=O)N1CCN(S(=O)(=O)c2ccc3c(c2)CC(=O)N3)CC1 | 2.62% [at 114 µM] | –
O=C(Nc1ccc(-c2nc3ccccc3[nH]2)cc1)c1ccc2ncccc2c1 | -10.3% | –
CC1OC(OC2C(O)COC(O[C@@H]3[C@@H](O)[C@@H](O)[C@H](OC4C(OC(=O)[C@]56CCC(C)(C)CC5C5=CCC7[C@@]8(C)C[C@H](O)[C@H](OC9OC(CO)C(O)C(O)C9O)[C@@](C)(CO)C8[C@H](O)C[C@@]7(C)[C@]5(C)CC6)OCC(O)C4O)O[C@H]3C)C2O)C(O)C(O)C1O (stereo not given in full) | 4.77% [at 11.2 µM] | –

SMILES | activity change, negative = inhibition | Potency
Cc1ccc(NS(=O)(=O)c2ccc3c(c2)CCC(C)(C)O3)cc1C | 13.4% | –
CN(C)c1cccc(-c2cc(N3CCC(C(N)=O)CC3)ncn2)c1 | -6.8% | –
O=C(Cn1cc(CNC(=O)C2CCCCC2)nn1)Nc1cc(C(F)(F)F)ccc1Cl | 0.711% | –
COC(=O)C1=CO[C@@H](O[C@@H]2O[C@H](CO)[C@@H](O)[C@H](O)[C@H]2O)[C@H]2[C@@H]1[C@H](O)[C@H](O)[C@]2(C)O | -22.2% [at 28 µM] | –
N=c1c2c(ccn1CCCc1ccccc1)Oc1ccc3ccccc3c1C2c1ccccc1 (stereo not given) | 4.74% | –
CC(C)(C)OC(=O)NCc1nnc(C(C(=O)OCc2ccccc2)c2ccccc2)s1 (stereo not given) | 5.96% | –
Cc1cccc(C2N=C(Nc3nc4ccccc4o3)NC3=C2C(=O)CCC3)c1 (stereo not given) | 30.8% | –
COc1ccc(C2=Nn3c(nnc3-c3ccccc3C(F)(F)F)SC2)cc1OCC1CC1 | 3.25% | –
O=c1c2ccccc2nc2sc(Nc3ccc(F)cc3)nn12 | 6.85% | –
Cc1nc(CNc2ncnc3ccc(-c4ccc(CO)o4)cc23)cs1 | 0.86% | –
O=C1CCCC2=C1C(c1[nH]ncc1Cl)NC(=NCc1ccccc1)N2 (stereo not given) | 7.69% | –
Oc1ccc(-c2nn[nH]n2)c2cccnc12 | 23.2% | –
NC(=O)c1c(NC(=O)c2ccncn2)sc2c1CCCC2 | – | inactive
Cc1cc(C(C#N)c2ccc(Cl)cc2)c(Cl)cc1NC(=O)c1cc(I)cc(I)c1O (stereo not given) | 13% | –
O=C(CN1C(=O)N/C(=C\c2cccn2-c2cccc(C(=O)O)c2)C1=O)Nc1cccc(Cl)c1 | 2.79% | –
CC(=O)Nc1cccc(S(=O)(=O)N2CCN(S(=O)(=O)c3ccc4c(c3)OCCO4)CC2)c1 | 21% | –
O=C(Nc1ccccc1)C1CCN(c2ncc(-c3ccc4c(c3)OCCCO4)s2)CC1 | 27.4% [at 171 µM] | –
Cc1ccc(S(=O)(=O)Nc2ccccc2N2CCCCC2)s1 | 1.19% | –
C[C@H](Oc1cc(-n2cnc3ccc(CN4CCN(C)CC4)cc32)sc1C(N)=O)c1ccccc1C(F)(F)F | 1.23% | –
Cc1cc(S(=O)(=O)Nc2cnccc2C(=O)Nc2nc(-c3ccccc3)cs2)c(C)o1 | 15% | –
